# In article PMC5540273 (PLoS ONE, 2017):
# Several values for one entry are separate records, joined by “and”; a condition that tells them apart may be missing. Equal entries are not always repeated. Where two headings read alike, the source gives them in different places.
# Tests used:
# Conditions in all cases: concentration: 1 μM, replicates: in singlicate, n = 1
# AMPK-alpha2 = test system: T1, AMPK-alpha2
# T1 construct: gene PRKAA2
# ANKK1 = test system: ANKK1
# ARK5 = test system: T2, ARK5
# T2 construct: gene NUAK1
# ASK1 = test system: T3, ASK1
# T3 construct: gene MAP3K5
# ASK2 = test system: T4, ASK2
# T4 construct: gene MAP3K6
# AURKA = test system: AURKA
# AURKB = test system: AURKB
# AURKC = test system: AURKC
# AXL = test system: AXL
# BIKE = test system: T5, BIKE
# T5 construct: gene BMP2K
# BLK = test system: BLK
# BMPR1A = test system: BMPR1A
# BMPR1B = test system: BMPR1B
# BMPR2 = test system: BMPR2
# BMX = test system: BMX
# BRAF = test system: BRAF
# BRK = test system: T6, BRK
# T6 construct: gene PTK6
# BRSK1 = test system: BRSK1
# BRSK2 = test system: BRSK2
# BTK = test system: BTK
# 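Note: KINOMEscan kinase panel screen.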
compound,measurement,setting,value
NCC(NC(=O)c1cc(-c2cn[nH]c2)c(-c2ccnc3[nH]ccc23)s1)c1ccccc1.O=C(O)C(F)(F)F.O=C(O)C(F)(F)F (stereo not drawn) [GSK1325775],%Inh,AMPK-alpha2,24%
same,%Inh,ANKK1,0%
same,%Inh,ARK5,52%
same,%Inh,ASK1,11%
same,%Inh,ASK2,23%
same,%Inh,AURKA,95.6%
same,%Inh,AURKB,83%
same,%Inh,AURKC,82%
same,%Inh,AXL,45%
same,%Inh,BIKE,99.7%
same,%Inh,BLK,0%
same,%Inh,BMPR1A,0%
same,%Inh,BMPR1B,80%
same,%Inh,BMPR2,4%
same,%Inh,BMX,0%
same,%Inh,BRAF,0%
same,%Inh,BRK,0%
same,%Inh,BRSK1,30%
same,%Inh,BRSK2,21%
same,%Inh,BTK,0%
NCCNS(=O)(=O)c1ccc(-c2ccnc3[nH]ccc23)cc1 [GSK977617],%Inh,AMPK-alpha2; 1 µM,60% and 31%
same,%Inh,ANKK1,0%
same,%Inh,ARK5; 1 µM,45% and 17%
same,%Inh,ASK1; 1 µM,30% and 5%
same,%Inh,ASK2; 1 µM,21% and 18%
same,%Inh,AURKA; 1 µM,51% and 39%
same,%Inh,AURKB; 1 µM,71% and 67%
same,%Inh,AURKC; 1 µM,92.4% and 84%
same,%Inh,AXL; 1 µM,93% and 87%
same,%Inh,BIKE; 1 µM,97.4% and 93.3%
same,%Inh,BLK; 1 µM,49% and 16%
same,%Inh,BMPR1A; 1 µM,10% and 0%
same,%Inh,BMPR1B; 1 µM,0% and 22%
same,%Inh,BMPR2; 1 µM,18% and 27%
same,%Inh,BMX; 1 µM,2% and 0%
same,%Inh,BRAF,0%
same,%Inh,BRK; 1 µM,0% and 9%
same,%Inh,BRSK1; 1 µM,28% and 5%
same,%Inh,BRSK2; 1 µM,25% and 0%
same,%Inh,BTK,0%
Cc1c(Cn2c(C)nn3c(=O)cc(N4CCOC(C)C4)nc23)cccc1C(F)(F)F (stereo not drawn) [GSK2344444],%Inh,AMPK-alpha2,0%
same,%Inh,ANKK1,0%
same,%Inh,ARK5,10%
same,%Inh,ASK1,1%
same,%Inh,ASK2,8%
same,%Inh,AURKA,0%
same,%Inh,AURKB,0%
same,%Inh,AURKC,8%
same,%Inh,AXL,0%
same,%Inh,BIKE,16%
same,%Inh,BLK,25%
same,%Inh,BMPR1A,6%
same,%Inh,BMPR1B,0%
same,%Inh,BMPR2,0%
same,%Inh,BMX,1%
same,%Inh,BRAF,0%
same,%Inh,BRK,7%
same,%Inh,BRSK1,0%
same,%Inh,BRSK2,0%
same,%Inh,BTK,0%
COc1ccc(Nc2nccc(N3CCC(NC(=O)Nc4cccc(C(C)=O)c4)C3)n2)cc1 (stereo not drawn) [GSK1379731],%Inh,AMPK-alpha2,0%
same,%Inh,ANKK1,0%
same,%Inh,ARK5,50%
same,%Inh,ASK1,0%
same,%Inh,ASK2,0%
same,%Inh,AURKA,0%
same,%Inh,AURKB,0%
same,%Inh,AURKC,40%
same,%Inh,AXL,9%
same,%Inh,BIKE,30%
same,%Inh,BLK,35%
same,%Inh,BMPR1A,0%
same,%Inh,BMPR1B,0%
same,%Inh,BMPR2,0%
same,%Inh,BMX,0%
same,%Inh,BRAF,0%
same,%Inh,BRK,7%
same,%Inh,BRSK1,0%
same,%Inh,BRSK2,0%
same,%Inh,BTK,0%
CN(C1=C(c2ccccc2)C(=O)NC1=O)c1ccccc1 [SB-334860],%Inh,AMPK-alpha2,23%
same,%Inh,ANKK1,9%
same,%Inh,ARK5,42%
same,%Inh,ASK1,12%
same,%Inh,ASK2,0%
same,%Inh,AURKA,21%
same,%Inh,AURKB,10%
same,%Inh,AURKC,0%
same,%Inh,AXL,0%
same,%Inh,BIKE,0%
same,%Inh,BLK,0%
same,%Inh,BMPR1A,0%
same,%Inh,BMPR1B,0%
same,%Inh,BMPR2,0%
same,%Inh,BMX,13%
same,%Inh,BRAF,0%
same,%Inh,BRK,2%
same,%Inh,BRSK1,0%
same,%Inh,BRSK2,0%
same,%Inh,BTK,0%
CN(C(=O)c1ccc(-c2cc(-c3c[nH]nc3-c3ccccn3)ccn2)cc1)C1CCOCC1 [GW810083],%Inh,AMPK-alpha2,0%
same,%Inh,ANKK1,0%
same,%Inh,ARK5,15%
same,%Inh,ASK1,44%
same,%Inh,ASK2,0%
same,%Inh,AURKA,0%
same,%Inh,AURKB,0%
same,%Inh,AURKC,7%
same,%Inh,AXL,48%
same,%Inh,BIKE,20%
same,%Inh,BLK,22%
same,%Inh,BMPR1A,0%
same,%Inh,BMPR1B,0%
same,%Inh,BMPR2,24%
same,%Inh,BMX,0%
same,%Inh,BRAF,0%
same,%Inh,BRK,4%
same,%Inh,BRSK1,3%
same,%Inh,BRSK2,8%
same,%Inh,BTK,16%
O=C(Nc1cccc(-c2nn3ncccc3c2-c2ccnc(Nc3cccc(C(F)(F)F)c3)n2)c1)c1c(F)cccc1F [GSK299495],%Inh,AMPK-alpha2,15%
same,%Inh,ANKK1,0%
same,%Inh,ARK5,12%
same,%Inh,ASK1,1%
same,%Inh,ASK2,3%
same,%Inh,AURKA,9%
same,%Inh,AURKB,29%
same,%Inh,AURKC,56%
same,%Inh,AXL,6%
same,%Inh,BIKE,19%
same,%Inh,BLK,95.9%
same,%Inh,BMPR1A,0%
same,%Inh,BMPR1B,0%
same,%Inh,BMPR2,23%
same,%Inh,BMX,72%
same,%Inh,BRAF,69%
same,%Inh,BRK,71%
same,%Inh,BRSK1,0%
same,%Inh,BRSK2,0%
same,%Inh,BTK,66%
O=C(c1ccc(-c2cc(-c3c[nH]nc3-c3ccccn3)ccn2)cc1)N1CCOCC1 [GW812171],%Inh,AMPK-alpha2,22%
same,%Inh,ANKK1,14%
same,%Inh,ARK5,0%
same,%Inh,ASK1,0%
same,%Inh,ASK2,0%
same,%Inh,AURKA,13%
same,%Inh,AURKB,33%
same,%Inh,AURKC,0%
same,%Inh,AXL,0%
same,%Inh,BIKE,0%
same,%Inh,BLK,0%
same,%Inh,BMPR1A,0%
same,%Inh,BMPR1B,11%
same,%Inh,BMPR2,16%
same,%Inh,BMX,0%
same,%Inh,BRAF,32%
same,%Inh,BRK,0%
same,%Inh,BRSK1,0%
same,%Inh,BRSK2,10%
same,%Inh,BTK,0%
COc1cc2c(cc1OCCN1CCN(C)CC1)ncc1c3ccc(C#N)cc3[nH]c21,%Inh,AMPK-alpha2,0%
same,%Inh,ANKK1,54%
same,%Inh,ARK5,22%
same,%Inh,ASK1,0%
same,%Inh,ASK2,0%
same,%Inh,AURKA,0%
same,%Inh,AURKB,70%
same,%Inh,AURKC,33%
same,%Inh,AXL,26%
same,%Inh,BIKE,100%
same,%Inh,BLK,4%
same,%Inh,BMPR1A,0%
same,%Inh,BMPR1B,0%
same,%Inh,BMPR2,0%
same,%Inh,BMX,0%
same,%Inh,BRAF,0%
same,%Inh,BRK,23%
same,%Inh,BRSK1,4%
same,%Inh,BRSK2,0%
same,%Inh,BTK,0%
Fc1ccc(-c2ncn(CCCN3CCOCC3)c2-c2ccccn2)cc1 [SB-211742],%Inh,AMPK-alpha2,0%
same,%Inh,ANKK1,0%
same,%Inh,ARK5,0%
same,%Inh,ASK1,10%
same,%Inh,ASK2,0%
same,%Inh,AURKA,0%
same,%Inh,AURKB,0%
same,%Inh,AURKC,0%
same,%Inh,AXL,6%
same,%Inh,BIKE,23%
same,%Inh,BLK,9%
same,%Inh,BMPR1A,7%
same,%Inh,BMPR1B,0%
same,%Inh,BMPR2,0%
same,%Inh,BMX,0%
same,%Inh,BRAF,0%
same,%Inh,BRK,2%
same,%Inh,BRSK1,6%
same,%Inh,BRSK2,14%
same,%Inh,BTK,15%
C[C@@H](Oc1cc(-n2cnc3ccc(NC(=O)NC(C)(C)C)cc32)sc1C(N)=O)c1ccccc1Cl [GSK346294],%Inh,AMPK-alpha2,12%
same,%Inh,ANKK1,8%
same,%Inh,ARK5,11%
same,%Inh,ASK1,3%
same,%Inh,ASK2,0%
same,%Inh,AURKA,8%
same,%Inh,AURKB,22%
same,%Inh,AURKC,34%
same,%Inh,AXL,0%
same,%Inh,BIKE,32%
same,%Inh,BLK,0%
same,%Inh,BMPR1A,0%
same,%Inh,BMPR1B,0%
same,%Inh,BMPR2,5%
same,%Inh,BMX,22%
same,%Inh,BRAF,0%
same,%Inh,BRK,17%
same,%Inh,BRSK1,10%
same,%Inh,BRSK2,15%
same,%Inh,BTK,6%
CC(=O)Nc1ccc(COc2ccc(Nc3ccnc4cc(-c5ccccn5)ccc34)cc2)cc1.Cl [GW440148],%Inh,AMPK-alpha2,11%
same,%Inh,ANKK1,8%
same,%Inh,ARK5,18%
same,%Inh,ASK1,10%
same,%Inh,ASK2,0%
same,%Inh,AURKA,14%
same,%Inh,AURKB,67%
same,%Inh,AURKC,46%
same,%Inh,AXL,1%
same,%Inh,BIKE,8%
same,%Inh,BLK,53%
same,%Inh,BMPR1A,0%
same,%Inh,BMPR1B,0%
same,%Inh,BMPR2,1%
same,%Inh,BMX,17%
same,%Inh,BRAF,0%
same,%Inh,BRK,57%
same,%Inh,BRSK1,0%
same,%Inh,BRSK2,0%
same,%Inh,BTK,0%
CC(C)(CN)c1nc(-c2ccc(Cl)c(O)c2)c(-c2ccncc2)[nH]1.O=C(O)C(F)(F)F [SB-477794],%Inh,AMPK-alpha2; 1 µM,15% and 13%
same,%Inh,ANKK1; 1 µM,0% and 1%
same,%Inh,ARK5; 1 µM,19% and 0%
same,%Inh,ASK1; 1 µM,19% and 0%
same,%Inh,ASK2; 1 µM,1% and 3%
same,%Inh,AURKA; 1 µM,8% and 0%
same,%Inh,AURKB; 1 µM,31% and 15%
same,%Inh,AURKC; 1 µM,0% and 30%
same,%Inh,AXL; 1 µM,5% and 13%
same,%Inh,BIKE; 1 µM,0% and 21%
same,%Inh,BLK; 1 µM,98.2% and 98%
same,%Inh,BMPR1A; 1 µM,37% and 47%
same,%Inh,BMPR1B,99.9%
same,%Inh,BMPR2; 1 µM,32% and 33%
same,%Inh,BMX; 1 µM,0% and 40%
same,%Inh,BRAF; 1 µM,97.8% and 98.5%
same,%Inh,BRK; 1 µM,99.7% and 99.6%
same,%Inh,BRSK1; 1 µM,0% and 20%
same,%Inh,BRSK2; 1 µM,0% and 22%
same,%Inh,BTK; 1 µM,43% and 71%
CCn1cnc2c(N)ncnc21 [GW345098],%Inh,AMPK-alpha2,0%
same,%Inh,ANKK1,0%
same,%Inh,ARK5,0%
same,%Inh,ASK1,15%
same,%Inh,ASK2,0%
same,%Inh,AURKA,4%
same,%Inh,AURKB,6%
same,%Inh,AURKC,4%
same,%Inh,AXL,0%
same,%Inh,BIKE,5%
same,%Inh,BLK,12%
same,%Inh,BMPR1A,24%
same,%Inh,BMPR1B,15%
same,%Inh,BMPR2,35%
same,%Inh,BMX,41%
same,%Inh,BRAF,0%
same,%Inh,BRK,8%
same,%Inh,BRSK1,5%
same,%Inh,BRSK2,0%
same,%Inh,BTK,0%
CNc1ncnc2[nH]ncc12 [SKF-18355],%Inh,AMPK-alpha2,0%
same,%Inh,ANKK1,0%
same,%Inh,ARK5,0%
same,%Inh,ASK1,0%
same,%Inh,ASK2,0%
same,%Inh,AURKA,2%
same,%Inh,AURKB,34%
same,%Inh,AURKC,0%
same,%Inh,AXL,0%
same,%Inh,BIKE,0%
same,%Inh,BLK,0%
same,%Inh,BMPR1A,6%
same,%Inh,BMPR1B,0%
same,%Inh,BMPR2,35%
same,%Inh,BMX,0%
same,%Inh,BRAF,11%
same,%Inh,BRK,0%
same,%Inh,BRSK1,0%
same,%Inh,BRSK2,0%
same,%Inh,BTK,0%
